Compound activity: PubChem, National Center for Advancing Translational Sciences (NCATS)
HCV inhibitor: qHTS Assay for Inhibitors of Hepatitis C Virus (HCV). Potency, µM (titrated, usually from 41.8 µM), hits mostly inhibitors. 340,000 tested, 3.4% active. Huh7.5.1 HCVcc-Cre infection, luciferase reporter, 44 h
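Antiviral activity was scored by luciferase reporter output from cells infected with HCVcc-Cre (~0.5 moi) in presence of compound, 44 h infection period, cells seeded 1,000/well 4 h prior.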
Pf growth 96h: Primary qHTS for delayed death inhibitors of the malarial parasite plastid, 96 hour incubation; 320,000 tested, 6.9% active; P. falciparum luciferase reporter growth, 96 h; AID 504834, 2011; Potency, µM (top dose mostly 28.7 µM), actives largely listed as inhibitors
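Compounds incubated with erythrocytes infected by luciferase-expressing P. falciparum (2% hematocrit, 0.05% parasitemia final) for 96 hours, 37 C in 5% CO2. Growth inhibition scored as decreased luciferase luminescence.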
HCMV antiviral: qHTS Assay for inhibitors of the human cytomegalovirus (HCMV) | HFF cells, HCMV-luciferase reporter, 72 h; hits give low values | activity change, negative = inhibition, % at 57.5 µM | 410,000 tested, 4.5% active | AID 1259415, 2018; in the data active = activity change below about -60%; inconclusive = no clear call, values can overlap the other calls; inactive = above about -39%
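Two-dose cell screen: HFF monolayers treated with compounds and infected with luciferase-expressing HCMV at 1 PFU/cell, 72 h at 37C, then lysed for luciferase measurement.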
Pf growth 48h: Primary qHTS for delayed death inhibitors of the malarial parasite plastid, 48 hour incubation; 310,000 tested, 5.9% active; P. falciparum luciferase growth in erythrocytes, 48 h; Potency, µM (doses to about 28.7 µM), usual class: inhibitors; AID 504832, 2011
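In quantitative HTS format, infected erythrocytes bearing luciferase-reporter parasites were treated for a single generation at 37 C. Luminescence after adding detection reagent served as the growth measure.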
Large screens that a line does not name were inactive. Rows were chosen to be rich in hits. Some 13% of all compounds tested hit in one or more screens of this group. Unless noted, calls follow the shape of the dose curve; as a rule, active = well fitted inhibition curve with a large enough effect; inconclusive = small, poorly fitted or top-dose-only effect, or another doubt; inactive = no such curve, though single readings can be large or run the other way.

Cc1ccccc1NS(=O)(=O)c1cccc(C(=O)Nc2cccc(C(=O)O)c2)c1	none
COc1ccc(NC(=O)Nc2cc(C(=O)NCc3ccc(C)cc3)ccc2N2CCCC2)cc1	none (no result: HCV inhibitor, Pf growth 96h, Pf growth 48h)
COc1ccc(CN2C(=O)C(C)N(C(=O)c3c(F)cccc3F)c3ccccc32)cc1 (stereo unspecified)	HCV inhibitor inconclusive, Pf growth 96h 2.1µM, HCMV antiviral inconclusive, Pf growth 48h 1.9µM
Cc1cccc(-c2ccc([N+](=O)[O-])cc2CN2CCN(c3ncc(Cc4ccccc4)cn3)CC2)c1	none (no result: HCV inhibitor, Pf growth 96h, Pf growth 48h)
COCCCn1c(=N)c(C(=O)NC2CCCCC2)cc2c(=O)n3ccccc3nc21	none
COc1ccc(C2C(Oc3ccccc3)C(=O)N2c2ccc(C)c(C)c2)cc1OC (stereo unspecified)	HCV inhibitor 11µM (no result: Pf growth 96h, Pf growth 48h)
CNC(=S)SCCOc1ccccc1C	Pf growth 96h inconclusive, HCMV antiviral -68.6
COC(=O)c1cc2sccc2n1CC(=O)Nc1ccc(OC)c(OC)c1OC	HCV inhibitor inconclusive, Pf growth 48h 2.08µM
CCc1nn(CC(=O)N2CCN(c3cccc(Cl)c3)CC2)c(=O)c2cc3sccc3n12	none (no result: HCV inhibitor, Pf growth 96h, Pf growth 48h)
OCCC1CN(Cc2cnc(-c3ccccc3)s2)CCN1C1CCCCC1 (stereo unspecified)	Pf growth 96h inconclusive, HCMV antiviral inconclusive
O=C(CSCC(=O)Nc1ccccc1)N/N=C/c1c(O)ccc2ccccc12	HCV inhibitor 10µM, Pf growth 96h 1.9µM, HCMV antiviral -104, Pf growth 48h 2.6µM
COc1ccc(C2(CNC(=O)C(=O)Nc3ccc(F)cc3)CCCC2)cc1OC	none (no result: HCV inhibitor, Pf growth 96h, Pf growth 48h)
CC(=O)c1ccc(NS(=O)(=O)c2ccc3[nH]c(=O)[nH]c3c2)cc1	none (no result: HCV inhibitor, Pf growth 96h, Pf growth 48h)
O=C(OCn1nnc2ccccc2c1=O)c1cn(-c2ccccc2)nc1-c1cccnc1	HCV inhibitor 10µM
Cc1cc(C)cc(NC(=O)Cn2c(=O)n(C(C)C)c(=O)c3oc4ccccc4c32)c1	none (no result: HCV inhibitor, Pf growth 96h, Pf growth 48h)
CCCCc1nn2c(=O)cc(COC(=O)c3ccc(NC(=O)CCc4ccccc4)cc3)nc2s1	none (no result: HCV inhibitor, Pf growth 96h, Pf growth 48h)
COc1cc(C2C(C#N)=C(N)Oc3n[nH]c(C)c32)ccc1OC(=O)c1ccccc1 (stereo unspecified)	Pf growth 96h 17µM
COc1ccc(-n2ccnc2SCC(=O)Nc2ccc(F)cc2F)cc1	HCMV antiviral -91 (no result: HCV inhibitor, Pf growth 96h, Pf growth 48h)
COc1ccc(Cl)cc1NC(=O)CCN1C(=O)c2ccccc2Sc2ncccc21	none (no result: HCV inhibitor, Pf growth 96h, Pf growth 48h)
O=C1c2ccccc2S(=O)(=O)N1CC(O)COc1ccc(Cl)cc1 (stereo unspecified)	Pf growth 96h 6.6µM
C#C[C@@]1(O)CC[C@@H]2[C@@H]3CCC4=C(CCC(=O)C4)[C@H]3CC[C@]21C	none (no result: HCV inhibitor, HCMV antiviral)
CCOc1ccccc1CNC(=O)CCc1c(C)nn(-c2ccc(N3CCCC3)nn2)c1C	HCMV antiviral -60 (no result: HCV inhibitor, Pf growth 96h, Pf growth 48h)
CC1=C(C(=O)Nc2ccccc2)C(c2ccc(C(=O)O)cc2)n2nc(SCC(=O)c3ccc(C)cc3)nc2N1 (stereo unspecified)	none (no result: HCV inhibitor, Pf growth 96h, Pf growth 48h)
O=C(CSc1nccn1C1CCCC1)Nc1ccc(C(F)(F)F)cc1	HCMV antiviral -63 (no result: HCV inhibitor, Pf growth 96h, Pf growth 48h)
Cc1ccc(NC(=O)c2ccc(Cl)c(S(=O)(=O)N3CCc4ccccc43)c2)nc1	HCV inhibitor inconclusive, HCMV antiviral -79 (no result: Pf growth 96h, Pf growth 48h)
COc1ccc(S(=O)(=O)NCC2CCC(C(=O)NCCCN3CCCC3=O)CC2)cc1 (stereo unspecified)	none
C=CCn1c(O)c(N=NC(=S)Nc2cccc(C)c2)c2ccccc21	HCV inhibitor inconclusive, Pf growth 48h 1.9µM
C#CCOCCOCCOCCNc1nc(N2CCN(C(=O)CCCCCCCCCCNC(=O)[C@@H](CCSC)n3cc(CCO)nn3)CC2)nc(N2CCN(C(=O)CCCCCCCCCCNC(=O)[C@H](CCC(=O)O)n3cc(CCCCCN)nn3)CC2)n1	Pf growth 96h 10.4µM, Pf growth 48h 5.22µM (no result: HCMV antiviral)
COc1ccc(NC(=O)C2CCCCN2CC(=O)OCc2ccccc2)cc1OC (stereo unspecified)	none
C=C(C)CSc1nc2sc3c(c2c(=O)n1-c1ccccc1)CCC(C)C3 (stereo unspecified)	none (no result: HCV inhibitor, Pf growth 96h, Pf growth 48h)
Cc1ccc(NC(=O)N2CCc3cc(S(=O)(=O)N4CCC(C)CC4)ccc32)cc1F	none (no result: HCV inhibitor, Pf growth 96h, Pf growth 48h)
CCn1c(CNC(=O)c2ccc(OC)cc2)nnc1SCC(=O)Nc1ccc(OC)cc1	none (no result: HCV inhibitor, Pf growth 96h, Pf growth 48h)
COc1ccc(C(=O)OCC(=O)c2ccc(CNC(C)=O)s2)cc1	Pf growth 96h inconclusive
COc1ccc(-c2nn(-c3ccccc3)cc2C(=O)NC(=S)N2CCOCC2)cc1OC	HCMV antiviral -96
CCOC(=O)C1=C(C)NC(C)=C(C(=O)OCC)C1c1cn(-c2ccccc2)nc1-c1ccco1	Pf growth 48h 4.7µM (no result: Pf growth 96h)
CCN(CC)c1ccc(/C=N/NC(=O)c2cccc(S(=O)(=O)N3CCOCC3)c2)cc1	HCV inhibitor 10µM
O=C(Nc1ccc(O)cc1)c1cc2ccccc2c(=O)s1	HCV inhibitor inconclusive, HCMV antiviral -71
CC1=C(C(N)=O)C(c2ccc(C(C)C)cc2)n2nc(SCc3ccccc3)nc2N1 (stereo unspecified)	none (no result: HCV inhibitor, Pf growth 96h, Pf growth 48h)
CCN(CC)CCNC(=O)c1ccc(NC(=O)c2cc(S(=O)(=O)N3CCCCC3)ccc2N2CCOCC2)cc1	none (no result: Pf growth 96h, Pf growth 48h)
Cc1cccc(C)c1OCC(=O)Nc1cccc(S(=O)(=O)N2CCCC2)c1	HCV inhibitor 8.9µM, Pf growth 96h inconclusive, Pf growth 48h inconclusive
Cc1cccc(C)c1Nc1nc2ccccc2nc1NS(=O)(=O)c1ccccc1	none (no result: HCV inhibitor, Pf growth 96h, Pf growth 48h)
Cc1ccccc1NC(=O)CCc1c(C)nn(-c2ccc(N3CCOCC3)nn2)c1C	Pf growth 96h inconclusive, HCMV antiviral active, Pf growth 48h inconclusive
O=[N+]([O-])c1cc(-c2nc(-c3ccncc3)no2)ccc1NCc1ccccc1	none (no result: HCV inhibitor, Pf growth 96h, Pf growth 48h)
COc1ccc(NS(=O)(=O)c2cccc(C(=O)NCC3(N4CCOCC4)CCCCC3)c2)cc1	Pf growth 96h inconclusive, HCMV antiviral -67, Pf growth 48h inconclusive
O=C1C=C(N2CCN(C(=O)c3ccccc3)CC2)C2(CCCCC2)O1	HCMV antiviral -77
O=C(Cc1nnc(NC(=O)Nc2ccc(Cl)cc2)s1)NCc1ccccc1	none
CCOC(=O)[C@H]1[C@H]2COc3ccc(Br)cc3[C@@H]2N2C(=O)c3cc(F)c(F)cc3NC(=O)[C@@]12C	HCV inhibitor inconclusive, Pf growth 96h inconclusive, Pf growth 48h 17µM
Cc1ccc(CNc2ccc(S(=O)(=O)N3CCOCC3)cc2[N+](=O)[O-])cc1	HCV inhibitor inconclusive, Pf growth 96h 10µM
CCOC(=O)[C@H]1[C@H]2COc3ccc(Cl)cc3[C@@H]2N2C(=O)c3ccc(Cl)cc3NC(=O)[C@@]12C	Pf growth 96h 13µM, Pf growth 48h 10µM
CC(C)c1cnc2c(c1SCC(=O)Nc1cccc(F)c1)c(=O)n(C)c(=O)n2C	none (no result: HCV inhibitor, Pf growth 96h, Pf growth 48h)
Cc1nc([N+](=O)[O-])c(Br)n1CC(=O)c1ccc2ccccc2c1	HCV inhibitor 10µM, Pf growth 96h inconclusive (no result: Pf growth 48h)
